# PubChem BioAssay AID1415 (NMMLSC, 2008)
# The campaign covered roughly 220,000 compounds. About 710 (0.32%) were called active. This is one part of a sample in which actives are shown more often than they occur. A number with no mark means an inactive call. Rule as the data show it: active = binding response below about 49% or above about 150%; inactive = in between.
# Biological target: Guanine nucleotide-binding protein G(o) subunit alpha (Homo sapiens) (UniProt P09471)
# Assay: modulators of RGS4 binding to Galphao, primary screen, biochemical, multiplexed bead flow cytometry (AID 1415);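 also: fluorescent Galphao activated with aluminum fluoride binding bead-coupled RGS4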
# Settings: at 10 µM, actives lie on both sides
# Sequence of Guanine nucleotide-binding protein G(o) subunit alpha (Homo sapiens) (P09471 whole entry, looked up): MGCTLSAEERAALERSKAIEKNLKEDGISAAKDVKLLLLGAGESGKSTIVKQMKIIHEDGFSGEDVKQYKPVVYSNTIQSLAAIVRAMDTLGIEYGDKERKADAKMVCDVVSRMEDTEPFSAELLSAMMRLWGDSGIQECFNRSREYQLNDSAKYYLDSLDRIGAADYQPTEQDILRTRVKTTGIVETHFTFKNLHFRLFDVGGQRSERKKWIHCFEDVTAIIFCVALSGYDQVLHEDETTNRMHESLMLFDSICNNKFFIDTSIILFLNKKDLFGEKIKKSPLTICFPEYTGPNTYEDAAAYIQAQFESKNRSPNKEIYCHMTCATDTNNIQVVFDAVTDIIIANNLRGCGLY
row,SMILES,binding response (% of control)
1,O=C(NNC1=C(C(=O)C(F)(F)F)CCC1)c1ccncc1,86.6%
2,CCOC(=O)c1c(C)[nH]c(C2=NNC(=NC(C)COC)SC2)c1C (stereo not given),92.4%
3,C#CCOCCOCCOCCNc1nc(N2CCN(C(=O)[C@H](C(C)C)n3cc(CCO)nn3)CC2)nc(N2CCN(C(=O)[C@H]([C@@H](C)CC)n3cc(CCCN=C(N)N)nn3)CC2)n1,101%
4,COc1ccccc1-n1cn[nH]c1=S,98.6%
5,Cc1ccc(N2C(=O)C(Cc3ccccc3)NC2=S)cc1 (stereo not given),104%
6,O=C(COc1ccccc1)N1CCc2ccccc2C1,103%
7,Cn1c(=O)c2c(n(Cc3ccccc3)c1=O)NC(=O)C2CC(=O)N1CCc2ccccc2C1 (stereo not given),21.4% (active)
8,COc1c(O)cc2oc(-c3ccc(O)c(O)c3)cc(=O)c2c1O,90.8%
9,COc1ccc(CC(=O)N/N=C(\C)c2ccccn2)cc1,91.7%
10,CC(Nc1nc(N2CCN(CCO)CC2)nc2ccccc12)c1ccccc1 (stereo not given),100%
11,Cc1ccc(C(=O)Cc2nnc(C)s2)cc1,100%
12,Cc1c(S(=O)(=O)NCc2ccccc2)c(=O)n(C)c(=O)n1C,103%
13,O=S(=O)(NC(=S)Nc1ccccc1)c1ccc(F)cc1,103%
14,Cc1ccc(NC(=O)c2oc(=O)c3ccccc3c2-c2ccccc2)c(C)c1,105%
15,CN(c1ccccc1)c1ccc(/C=c2\s/c(=C(/C#N)C(=O)C(C)(C)C)n(Cc3ccco3)c2=O)cc1,566% [activator] (active)
16,Cn1c(SCC(=O)N2CCCc3ccccc32)nc2ccccc2c1=O,89.2%
17,Cc1ccc(N(CC(O)CN2CCCC2)S(=O)(=O)c2ccccc2)cc1 (stereo not given),101%
18,O=C(CN1CCN(c2ccc(Cl)cc2)CC1)N1CCCC1,104%
19,CCOc1ccc(-c2ccc(SCC(=O)N3CCOCC3)nn2)cc1,104%
20,Nc1ccc(C(=O)OCC(=O)NC2CCCc3ccccc32)cc1[N+](=O)[O-] (stereo not given),98.3%
21,O=C(Cc1c[nH]c2ccccc12)OCCOC(=O)Cc1c[nH]c2ccccc12,97.3%
22,CC(C)Oc1ccc(CC(=O)NNC(=S)Nc2ccc(Br)cc2)cc1,99.3%
23,NS(=O)(=O)c1ccc(Nc2nc(-c3ccccc3)cs2)cc1,106%

row,SMILES,binding response (% of control)
1,CCC(C)NC(=O)CN(C1CCCCC1)S(C)(=O)=O (stereo not given),99.8%
2,NC(=O)CSc1c[nH]c2ccccc12,30% (active)
3,CCc1n[nH]c(=S)n1/N=C/c1c[nH]c2ccc(Br)cc12,103%
4,COc1ccccc1-n1c(-c2cc(-c3ccco3)[nH]n2)n[nH]c1=S,7.03% (active)
5,O=C(CSC1=NCCS1)Nc1nc(-c2ccccc2)cs1,83.7%
6,Cc1cc(=O)n2[nH]c(-c3sccc3-n3c(C)ccc3C)cc2n1,50.1% (active)
7,C=CCn1c(=NC(=O)c2cccs2)sc2cc(NC(C)=O)ccc21,154% [activator] (active)
8,COC(=O)c1c(C(=O)OC)c(-c2cccc(C)c2)n2c1CS(=O)C2 (stereo not given),91.5%
9,N#Cc1nc(-c2ccc(OCc3ccccc3)cc2)oc1NCCCN1CCOCC1,100%
10,Cc1ccc(N2C(=O)C3CC3C2=O)cc1 (stereo not given),100%
11,Cc1ccc(Cn2ccc(NC(=O)c3cc(C(C)C)on3)n2)cc1,49% (active)
12,COCCCNC(=S)N(Cc1ccccc1)Cc1ccc(F)cc1,106%
13,COCCCNC(=O)CN1CCN(Cc2ccccc2Cl)C1=O,103%
14,Cc1cccc(CSc2nc3c(c(=O)n2C)SCC3)c1,98.4%
15,CC(=O)NS(=O)(=O)c1ccc(NC(=O)C2C3C=CC(C3)C2C(=O)O)cc1 (stereo not given),101%
16,Cc1cc(C)n(CC(O)CN(c2ccccc2)S(=O)(=O)c2ccc3ccccc3c2)n1 (stereo not given),13.8% (active)
17,Cn1ccc(NC(=O)Nc2ccc(Cl)cc2)n1,101%
18,COc1cc(C(CCN2CCN(c3ccccc3)CC2)c2c(OC)cc(OC)c3ccc(=O)oc23)cc(OC)c1OC (stereo not given),101%
19,COc1cccc2cc(/C(C)=N/NC(=O)c3ccco3)oc12,98%
20,COc1ccc(C2CC(c3ccccc3)Nc3ncnn32)cc1 (stereo not given),99.7%
21,Cc1nc(N)[nH]c(=O)c1Oc1cccc(C(F)(F)F)c1,99.6%
22,CCN(CC)CCn1cnc2c1c(=O)n(CCOC(=O)c1cc(OC)c(OC)c(OC)c1)c(=O)n2C,155% [activator] (active)
23,O=C(COc1ccc(/C=N/NC(=O)c2ccc(O)cc2)cc1)Nc1ccc([N+](=O)[O-])cc1,103%

row,SMILES,binding response (% of control)
1,COc1cc(/C=C/C(=O)N2c3ccccc3Sc3ccc(C(F)(F)F)cc32)cc(OC)c1OC,103%
2,CCN(C(=O)COC(=O)c1cc(S(=O)(=O)N2CCc3ccccc32)ccc1OC)C1CCS(=O)(=O)C1 (stereo not given),104%
3,COc1ccc(C(=O)COC(=O)c2ccc3ccccc3n2)cc1,36.8% (active)
4,CCCn1cc(SCC(N)=O)c2ccccc21,82.2%
5,CCC(=O)Nc1nc(OC)cc(OC)n1,102%
6,COc1ccc(CCNC(=O)C2CC3Cn4c(nc5cc(C)c(C)cc54)C3N2C)cc1 (stereo not given),103%
7,CCNC(=O)CC1C(=O)N(c2ccc(F)cc2)C(=O)N1CCc1sccc1C (stereo not given),99.7%
8,OCCC1CN(Cc2cccc(OC3CCCC3)c2)CCN1Cc1ccsc1 (stereo not given),100%
9,Cc1ccc(NC(=S)N2CCN(c3ncccn3)CC2)cc1C,104%
10,O=C(NCc1ccc2c(c1)OCO2)C12CC3CC(CC(C3)C1)C2,98.9%
11,O=C(Nc1ccn(Cc2ccccc2)n1)c1cccc(F)c1,97.8%
12,O=C(CSc1ccc2nnc(-c3ccccc3)n2n1)N1CCCc2ccccc21,156% [activator] (active)
13,O=C(COc1ccc(Cl)cc1)N1CCN(c2cccc(C(F)(F)F)c2)CC1,101%
14,O=C(NCc1ccc(F)cc1)C1CCC(CNc2c(N3CCOCC3)c(=O)c2=O)CC1 (stereo not given),11.6% (active)
15,Cc1ccc(Cn2ccc(NC(=O)C3C4CCC(C4)C3C(=O)O)n2)cc1 (stereo not given),103%
16,CCOC(=O)C1=C(C)NC(=O)N(C(C)=O)C1c1ccc(Cl)cc1 (stereo not given),115%
17,Cc1cc(C)cc(N(C(C)C(=O)Nc2c(C)n(C)n(-c3ccccc3)c2=O)S(C)(=O)=O)c1 (stereo not given),102%
18,O=C(NC1CCCCC1)c1ccc(CNc2c(N3CCOCC3)c(=O)c2=O)cc1,102%
19,COCCNC(=S)Nc1cc(S(=O)(=O)N2CCOCC2)ccc1N1CCCCC1,97.4%
20,CCOC(=O)NNc1cc(C(F)(F)F)ccn1,169% [activator] (active)
21,O=C(NC1CCc2ccccc21)C12CN(Cc3ccccc3)CC1C(c1cccc([N+](=O)[O-])c1)=NO2 (stereo not given),99.7%
22,COc1cc(NC(=O)CSc2nnc3ccc(-c4ccncc4)nn23)cc(OC)c1,98.4%
23,C#CCOCCOCCOCCNc1nc(N2CCN(C(=O)[C@H](CCC(=O)O)n3cc(C(N)CO)nn3)CC2)nc(N2CCN(C(=O)[C@H](CCCCN)n3cc(C(N)[C@H](C)CC)nn3)CC2)n1 (stereo not given in full),102%

row,SMILES,binding response (% of control)
1,COC(=O)c1ccc(CN2CCN(CCCc3ccccc3)C(CCO)C2)cc1 (stereo not given),91.5%
2,O=C(c1ccc(Br)o1)N(c1ccccn1)C1CCCCC1,92.3%
3,N#Cc1nc(COc2ccc(-c3ccccc3)cc2)oc1NCc1cccnc1,153% [activator] (active)
4,Cc1ccc(C2NC(C(=O)O)CS2)cc1 (stereo not given),103%
5,Cc1ccc(-c2c[n+](=O)c3c(n2[O-])CCC3)cc1,101%
6,Cc1ccc2[nH]c(=O)c(CN3CCCCC3)c(-c3ccccc3)c2c1,101%
7,CCOC(=O)c1ccc(NC(=O)c2nc[nH]c2C(=O)N[C@@H](CCCCNC(=O)OC(C)(C)C)C(=O)OC(C)(C)C)cc1,96.7%
8,CCCC(=O)n1nc(-c2ccccc2)nc1N,25.8% (active)
9,C/C=C\C=C\C(=O)N1CC2(CC(c3cccc(NC(=O)/C(C)=C\C)c3)=NO2)C[C@H]1C(N)=O (stereo not given in full),103%
10,O=C(Nc1ccc(F)cc1)C1CCN(C(=O)c2ccc([N+](=O)[O-])cc2)CC1,99.8%
11,NC(=O)[C@H]1CC2(CC(c3cccc(NC(=O)[C@H]4CCC(=O)N4)c3)=NO2)CN1C(=O)c1ccccc1C(=O)c1ccccc1 (stereo not given in full),101%
12,C=CCc1cccc2cc(C(=O)NC3CCCC3)c(=O)oc12,97.8%
13,COc1ccc(C2=NOC(COC(=O)c3ccc4ccccc4n3)C2)cc1 (stereo not given),99.3%
14,CC(=O)c1ccc(S(=O)(=O)N2CCN(C(=O)/C=C/c3ccc4ccccc4n3)CC2)cc1,84%
15,C=CCN1CC(C)/C(=N\O)CC1C (stereo not given),99.6%
16,CSc1ccc(/C=C/C(=O)NC23CC4CC(CC(C4)C2)C3)cc1,99.9%
17,COc1cc(NS(=O)(=O)c2ccc(NC(=O)c3ccc(S(=O)(=O)N4CCCCC4)cc3)cc2)ncn1,107%
18,Cc1cccc(S(=O)(=O)CC(=O)Nc2nc(-c3ccccc3)cs2)c1,183% [activator] (active)
19,CCCn1c(SCC(=O)N2CCc3ccccc32)nnc1-c1ccncc1,99.9%
20,COc1ccccc1CCNC(=O)c1cnccn1,97.6%
21,COc1cccc(C(=O)NNC(=O)c2ccccc2Br)c1,103%
